What all share (experiment): NCI-60 one-dose screen, 48 h (100 = growth as untreated, 0 = no growth, -100 = all killed)
Holding throughout (conditions): 10 µM unless noted

Test [1] deals with NCI-H23 lung.
In test [2] the test system is NCI-H226 lung.
The subject of test [3] is NCI-H322M lung.
In test [4] the test system is HOP-62 NSCLC.
Test [5] deals with NCI-H460 lung.
For test [6], the system named is A549/ATCC NSCLC.
Test [7] relates to 786-0 renal.
The subject of test [8] is COLO 205 colon.
The test system of test [9] is DU-145 prostate.
Test [10] relates to K-562 leukemia.
Test [11] concerns MALME-3M melanoma.
For test [12], the system named is MDA-MB-231 breast.
The subject of test [13] is RXF 393 renal.
The test system of test [14] is SF-268 CNS.
The test system of test [15] is SF-295 CNS.
Test [16] relates to SF-539 CNS.
In test [17] the test system is UACC-257 melanoma.
The test system of test [18] is M14 melanoma.
The subject of test [19] is HCT-15 colon.
Test [20] concerns NCI-H522 lung.

Each structure is given as a SMILES string. Compounds without any hit were thinned out: in the full panel of roughly 83,000, 20% have a hit.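 Single-dose data. Exposure time 48 hours. Values below 10 considered active.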 Values without a mark were called inactive. Calls of active or inactive are those of the source.

On to `CCOC(=O)c1ccccc1OC(=O)NNc1ccccc1`, for which the growth in test [1] is 100%; in test [2] it was 88.8%; in test [3], 58%; in test [4] it was 70.6%; in test [5], 30.5%; in [6], 74.1%. For the same compound, the growth is 44.6% in test [7]; 76.2% in test [8]; 82% in test [9]; 5.06% (active) in test [10]; 82.1% in test [11]; 81.3% in test [12]. In addition, the growth in [13] was 124%; in [14], 65.6%; in [15], 49.1%; in test [16], 10.7%; in test [17], 85.8%; in [18] it was 57.3%. In addition, in test [19], the growth was 46%.
Take `Cn1c(=O)c2nc(SCc3ccccc3)n(C)c2n(C)c1=O`: the growth in test [1] is 108%; in [2], 102%; in [3], 109%; in test [4], 107%; in [5], 109%; in test [6], 99.2%. The growth in [7] is 109%; in test [8] it was 104%; in [9] it was 117%; in [10], 103%; in test [11] it was 143%; in test [12], 97.7%. Further, the growth in test [13] was 112%; in test [14], 106%; in test [15], 117%; in [16], 101%; in [17] it was 111%; in [18], 107%.
Consider `CCCCC(C#N)C(N)=O` (stereo not drawn), for which the growth in [1] is 105%; in test [2], 102%; in [3], 110%; in test [4], 99%; in test [5], 111%; in test [20], 96.7%. Moreover, the growth in test [7] is 96.4%; in [8], 124%; in test [9], 104%; in [11], 107%; in [12], 104%; in [13], 121%. For the same compound, the growth in test [14] was 114%; in [16], 96.9%; in test [18] it was 104%; in [19], 105%.
Consider `CC(C)COCC(CN(Cc1ccccc1)c1ccccc1)N1CCCC1` (stereo not drawn), for which the growth in [1] was 60.7%; in test [2], 65.8%; in [3], 78.8%; in [4], 71.3%; in test [5], 43.8%; in test [20], 32.1%. Besides, the growth in [7] is 68.2%; in [8] it was 40.1%; in test [9], 70%; in test [10], 31.3%; in [11] it was 84.3%; in test [12] it was 29.5%. The growth in test [14] was 71.5%; in [15], 63.6%; in [16], 78.5%; in test [18], 51.9%.
Regarding `COc1cccc(CCC2C(=O)CCCC2=O)c1`, the growth was 103% in test [1]; 111% in [2]; 102% in [3]; 106% in test [4]; 117% in test [5]; 108% in [6]. Moreover, the growth was 108% in [7]; 99.5% in [8]; 105% in [9]; 109% in test [10]; 115% in test [11]; 114% in test [12]. Also, the growth was 134% in [13]; 98.1% in [14]; 118% in test [15]; 98.8% in test [16]; 108% in test [17]; 113% in test [18]. Besides, the growth in test [19] is 108%.
On to `CN(C)CCCN1c2nc3ccccc3cc2Sc2cc3ccccc3nc21`, for which the growth was -34.2% (active) in test [1]; 40.1% in test [2]; 18% in test [3]; 32% in test [4]; -89.1% (active) in [5]; -67.7% (active) in test [20]. Also, the growth in [7] is -86.3% (active); in [8] it was -89.2% (active); in test [10] it was 4.31% (active); in test [11] it was -75.9% (active); in test [12] it was -82.8% (active); in test [14] it was 27.2%. The growth in test [15] was -74.7% (active); in [16], -94.6% (active); in [17] it was -69.5% (active); in test [18], -70.6% (active); in test [19], 2.14% (active).
On to `O=C(/C=C/c1ccccc1)CC(c1ccccc1)N1CCOCC1` (stereo not drawn), for which the growth in test [1] is 96.6%; in test [2] it was 99.5%; in [3], 121%; in test [4], 102%; in test [5], 106%; in test [6] it was 63%. In addition, the growth in test [7] is 4.06% (active); in test [8], 76.3%; in test [9], 91.3%; in [10], 49.9%; in test [11], 138%; in test [12], 60.3%. Further, the growth was 102% in test [13]; 97.3% in [14]; 98.7% in test [15]; 69.3% in test [16]; 98.8% in [17]; -35% (active) in test [18]. In [19], the growth was 61.5%.
Regarding `CC(C)C/C(=N\NC(=O)c1ccncc1)c1cc(Cl)ccc1O`, the growth was 23.1% in test [1]; 50.5% in test [2]; 13.1% in [3]; 30.6% in test [4]; 8.41% (active) in [5]; 20.8% in [6]. The growth is -1.16% (active) in [7]; 13.9% in test [8]; 23.5% in test [9]; 9.61% (active) in test [10]; 21.7% in test [11]; 36.3% in [12]. The growth is 40.2% in test [13]; 24.9% in test [14]; 19.2% in [15]; 12% in [16]; 6.11% (active) in test [17]; 2.19% (active) in test [18]. In addition, the growth in [19] is 23%.
`COc1c(O)cc2oc3cc(O)c(CC=C(C)C)c(O)c3c(=O)c2c1C/C=C(\C)CCC=C(C)C`: the growth was 33.5% in test [1]; 105% in test [2]; 90.1% in test [3]; 41.2% in test [4]; 33.6% in [5]; 45.1% in [6]. Also, the growth was 30.2% in test [7]; 81.7% in [8]; 81.1% in test [9]; 27.2% in [10]; 127% in test [11]; 5.81% (active) in test [12]. Besides, the growth in test [13] is -22.5% (active); in [14], 64.7%; in test [15], 87.2%; in test [16], 93.2%; in test [17], 103%; in test [18] it was 52%. Further, the growth in [19] was 73%.
As for `O=c1[nH]c(=O)n(C2CC(O)C(CO)O2)cc1C(F)(F)F` (stereo not drawn), the growth in test [1] was -5.01% (active); in test [2], 57%; in test [3], 76%; in [4] it was 33.1%; in test [5], 19.2%; in test [20], -12% (active). For the same compound, the growth in [7] was 12.7%; in test [8], 69.2%; in [9] it was 6.03% (active); in test [10], 62.4%; in [11], 51.4%; in test [12] it was 102%. Besides, the growth in test [14] is 30.7%; in test [15], 6.84% (active); in [16], 8.46% (active); in [18], 15.8%; in test [19], 73.9%.
As for `Nc1nc2ncc(CCNc3ccc(C(=O)NC(CCC(=O)O)C(=O)O)cc3)nc2c(=O)[nH]1` (stereo not drawn), the growth in [1] was 43.3%; in test [2] it was 102%; in test [3], 122%; in test [4], 90.6%; in test [5], 108%; in test [20] it was 28%. Moreover, the growth is 93.1% in test [7]; 118% in test [8]; 109% in test [9]; 127% in test [10]; 118% in [11]; 115% in test [12]. Moreover, the growth was 110% in test [14]; 113% in [15]; 94.3% in [16]; 75.2% in test [17]; 114% in test [18]; 98.2% in test [19].
Turning to `CC/C(=C\c1ccc(N(C)C)cc1)c1ccncc1`, the growth in [1] is 63.3%; in test [2], 74.8%; in [3], 94.6%; in [4], 46.6%; in test [5] it was 14.3%; in [6], 43.5%. Moreover, the growth in test [7] is 54.6%; in test [8] it was 36.1%; in test [9] it was 85%; in test [10] it was 16.2%; in test [11] it was 9.47% (active); in test [12] it was 51.6%. Also, the growth in [13] is 91.1%; in test [14] it was 71.7%; in [15] it was 49%; in test [16], 58.6%; in test [17], 75%; in test [18] it was 29.6%. The growth in test [19] was 37.5%.
In the case of `O=C(O)C(=O)O`, the growth in [1] was 15.2%; in test [2] it was 96.6%; in test [3], 95.2%; in [4], 108%; in [5] it was 111%; in [20] it was 33.1%. The growth in [7] was 96.9%; in test [8], 108%; in test [9], 99.6%; in [10], 116%; in test [11], 108%; in [12], 102%. Moreover, the growth is 108% in [14]; 110% in test [15]; 94.8% in test [16]; 109% in test [18]; 95% in test [19].
In the case of `O=C(CSCC(=O)N/N=C/c1ccccc1O)N/N=C\c1ccccc1O`, the growth in test [1] is 40.8%; in [2], 39.4%; in test [3], 15.7%; in [4], 25.3%; in test [5], 14.2%; in test [6], 38.1%. In addition, the growth in [7] was 5.14% (active); in test [8], 17.2%; in test [9] it was 37.1%; in test [10] it was 10.8%; in test [11] it was 2.43% (active); in [12], 42.7%. Also, the growth in test [13] is 44.8%; in test [14] it was 28.9%; in test [15], 35.5%; in test [16] it was 25.6%; in test [17], 25.6%; in test [18] it was -4.57% (active). Moreover, the growth in test [19] is 22.9%.
Consider `CN1CCCC1c1cccnc1` (stereo not drawn), for which the growth was 2.54% (active) in [1]; 96.4% in test [2]; 105% in [3]; 113% in [4]; 98.6% in test [5]; 17.3% in test [20]. The growth is 108% in test [7]; 105% in test [8]; 110% in test [9]; 106% in test [10]; 128% in [11]; 97.3% in test [12]. The growth is 111% in test [14]; 124% in [15]; 85.2% in [16]; 119% in [18]; 100% in [19].
Consider `Clc1ccc(-n2cnc3c(Cl)ncnc32)cc1Cl`, for which the growth in test [1] is 87%; in test [2] it was 102%; in test [3] it was 64.8%; in test [4] it was 83.6%; in test [5] it was 101%; in test [6], 95.5%. The growth in [7] is 98.7%; in test [8], 92.2%; in [9], 76.6%; in test [10] it was 61.1%; in test [11], 85%; in test [12], 87.5%. Besides, the growth in [13] was 97.3%; in test [14] it was 78.3%; in test [15], 119%; in [16] it was 104%; in test [17], 84.4%; in test [18], 48.4%. Further, the growth in test [19] is 60.4%.

The values above are taken from PubChem BioAssay (NCI).
